“And” between values parts separate entries of the source, which are not always exact repeats. Identical values can stand only once.
Tested on: Plasmodium falciparum
Assay: GSK_TCMDC: Inhibition of Plasmodium falciparum Dd2 in whole red blood cells, using parasite LDH activity as an index of growth. Test compounds present at 2uM
Assay type: functional

Going from `COc1cccc(CN2CCC(CCOC(c3ccccc3)c3ccc(Cl)cc3)CC2)c1O` (stereo not drawn) to `COc1cccc(C2(C)CCN(CCCCNC(=O)c3ccc(NC(=O)c4ccc(Cl)cc4)cc3)CC2)c1.Cl`, the Inhibition falls from 100% to 72%.

Going from `O=C(/C=C/c1ccc(Cl)c(Cl)c1)NC1CCC(N2CCC(c3c[nH]c4ccc(O)cc34)CC2)CC1` (stereo not drawn) to `Cc1cccc2c(C3CCN(CC4CCC(NC(=O)/C=C/c5ccc(Cl)c(Cl)c5)CC4)CC3)c[nH]c12` (stereo not drawn), the Inhibition rises from 16% to 49%.

Going from `COc1cc(NC(=O)c2nn(CCCN3CCC4(CC3)C(=O)NCN4c3ccccc3)cc2-c2ccc(Cl)c(Cl)c2)cc(OC)c1OC` to `O=C1NCN(c2ccc(O)cc2)C12CCN(CCCC(c1ccc(F)cc1)c1ccc(F)cc1)CC2`, the Inhibition falls from 75% to 34%.

Compared with `CCCCCCC(C)(C)c1cc(O)c2c(c1)OC(C)(C)c1ccncc1-2.Cl`, `CC1(CCCCN2CC=C(c3c[nH]c4ccccc34)CC2)C(=O)Nc2ccccc21` (stereo not drawn) is lower in Inhibition: 99% for the first, 90% for the second.

First: CC[C@H]1CN2CC[C@@H]1C[C@H]2[C@H](O)c1cc(N2CCOCC2)nc2ccc(OC)cc12
Second: CC[C@H]1CN2CC[C@@H]1C[C@H]2[C@H](O)c1cc(N2CCC(N3CCCCC3)CC2)nc2ccc(OC)cc12
The Inhibition of the first is higher: 99% for the first, 77% for the second.

Going from `O=C(/C=C/c1ccc(Cl)c(Cl)c1)N1CCC(CN2CCC(c3c(-c4ccc(F)cc4)[nH]c4ccccc34)CC2)CC1` to `Cc1[nH]c2ccccc2c1C1CCN(CC2CCC(NC(=O)/C=C/c3ccc(Cl)c(Cl)c3)CC2)CC1` (stereo not drawn), the Inhibition falls from 98% to 93%.

Going from `CC(C)/C(=C(/F)CN1C(=O)C(NC(=O)c2cc3ccccc3[nH]2)C(=O)N(c2ccccc2)c2ccccc21)c1ccccc1` (stereo not drawn) to `CC(=O)Nc1ccc(CN2CCC(N(C)c3ccc(NC(=O)c4cccc(C)c4)cc3)CC2)cc1.O=C(O)C(F)(F)F`, the Inhibition falls from 82% to 50%.

Compared with `COc1ccc(C[C@H]2NC[C@H](O)[C@H]2OC(C)=O)cc1` [ANISOMYCIN], `COc1ccc2[nH]cc(C3=CCN(CC4CC4C(=O)c4ccccc4)CC3)c2n1` (stereo not drawn) is lower in Inhibition: 98% for the first, 93% for the second.

Going from `Cc1c(C)c2c(c(C)c1O)CC[C@](C)(C(=O)N1CCC(CN3CCC(c4c[nH]c5ccccc45)CC3)CC1)O2` to `O=C(/C=C/c1cc(F)c(F)cc1F)N1CCC(CN2CCC(c3c[nH]c4ccccc34)CC2)CC1`, the Inhibition falls from 98% to 3%.

Compared with `CC(C)N(C)C(=O)n1cnc(S(=O)(=O)C2CC3CCC2C3)n1.Cl` (stereo not drawn), `Cc1cccc(C(=O)Nc2ccnc(N(C)C3CCN(CC(C)C)CC3)c2)c1.O=C(O)C(F)(F)F` is lower in Inhibition: 96% for the first, 6% for the second.

First: O.Oc1cccc(C2CCCN(CCc3c[nH]c4ccccc34)C2)c1 (stereo not drawn)
Second: O=C(NC1CCC(CN2CCC(c3c[nH]c4ccccc34)CC2)CC1)[C@H]1Cc2ccccc2CN1 (stereo partly drawn)
The Inhibition of the first is higher: 40% for the first, 35% for the second.

Going from `CC(Cc1ccc(OCCCCOc2ccccc2)cc1)NCCC1CCCN1C` (stereo not drawn) to `CCOC(C(=O)OCC1CCCN1C(C)C)(c1ccccc1)c1ccccc1` (stereo not drawn), the Inhibition falls from 98% to 2%.

Going from `Cc1ccc(CC(C)NC[C@H](O)c2cccc(Cl)c2)cc1.Cl` (stereo partly drawn) to `CC(Cc1ccc(C2=CCNCC2)cc1)NCC(O)c1cccc(C(F)(F)F)c1.Cl` (stereo not drawn), the Inhibition falls from 47% to 0%.

Going from `CC(C)(C)c1cc(/C=C/C(=O)NC2CCC(CN3CCC(c4c[nH]c5ccccc45)CC3)CC2)cc(C(C)(C)C)c1O` (stereo not drawn) to `O=C(/C=C/c1cc(C(F)(F)F)ccc1F)NC1CCC(CN2CCC(c3c[nH]c4ccccc34)CC2)CC1` (stereo not drawn), the Inhibition falls from 100% to 66%.

Going from `COC(=O)c1ccc(CC(C)NCC(O)c2cccc(Oc3cccc(C(F)(F)F)c3)c2)cc1.Cl` (stereo not drawn) to `CN(c1cc(NC(=O)c2ccc(F)cc2)ccn1)C1CCN(Cc2cccc(C#N)c2)CC1.O=C(O)C(F)(F)F`, the Inhibition rises from 73% to 83%.

First: Cc1[nH]c2ccc([N+](=O)[O-])cc2c1C1=CCN(C)CC1
Second: NC(=O)CN1CC=C(c2c[nH]c3ccc(Br)cc23)CC1
The Inhibition of the first is higher: 68% for the first, 0% for the second.

First: CN(c1cc(NC(=O)c2ccc(F)cc2)ccn1)C1CCN(Cc2ccc(C#N)cc2)CC1.O=C(O)C(F)(F)F
Second: O=C(CCC(=O)c1ccc2c3c(cccc13)CC2)NC1CCC(CN2CCC(c3c[nH]c4ccccc34)CC2)CC1 (stereo not drawn)
The Inhibition of the first is higher: 54% for the first, 13% for the second.

First: C[C@@H](CC1CCCCC1)NCc1ccccc1O
Second: O=C(/C=C/c1c(Cl)cccc1Cl)NC1CCC(CN2C3CCC2CC(c2c[nH]c4ccccc24)C3)CC1 (stereo not drawn)
The Inhibition of the first is higher: 67% for the first, 18% for the second.

With `O=C(Nc1ccccc1Cl)NC1CCC(CN2CCC(c3c[nH]c4ccccc34)CC2)CC1` (stereo not drawn) the Inhibition was 34% and 31%.
In the case of `O=C(/C=C/c1cccc2ccccc12)NC1CCC(CN2CCC(c3c[nH]c4ccccc34)CC2)CC1` (stereo not drawn), the Inhibition is reported as 72% and 66%.

Reference: ChEMBL document CHEMBL1157539, “Thousands of chemical starting points for antimalarial lead identification” (Nature, 2010)
